Targets with a hit are over-represented here; the source holds about 8,800 in all. About 0.5% of all pairs of compound and target were hits. Values without a mark were called inactive.
Assays:
Test in all cases: log2 fold change, soluble protein after heating vs DMSO (PISA); higher = thermal stabilisation; K562 lysate, 10 uM; active = over 0.2 and 3.5 SD of the protein, either way, in both replicates (recomputed)
alvocidib = compound: CN1CC[C@H](c2c(O)cc(O)c3c(=O)cc(-c4ccccc4Cl)oc23)[C@H](O)C1 [alvocidib]
Outline: (§1)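 A 30 min treatment with 10 μM compound was applied to crude K562 extract at 1 mg/mL protein in PBS pH 7.4 with 1 mM MgCl2. Heating for 3 min spanned 48°C-58°C, after which aliquots were pooled, adjusted to 0.5% NP-40 at 4°C and spun at 21,000xg for 90 min. TMTpro 16plex LC-MS/MS of the supernatant, with channel sums equalised, gave values recorded as log-two fold change in thermal stability against solvent controls, from duplicates.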

Tubastatin A = compound: CN1CCc2c(c3ccccc3n2Cc2ccc(C(=O)NO)cc2)C1 [Tubastatin A]
Outline: as §1

[1] = compound: CNC(=O)C1=CC=CC=C1NC2=NC(=NC=C2Cl)NC3=C(C=C(C=C3)N4CCOCC4)OC
Outline: as §1

defactinib = compound: CNC(=O)c1ccc(Nc2ncc(C(F)(F)F)c(NCc3nccnc3N(C)S(C)(=O)=O)n2)cc1 [defactinib]
Outline: as §1

[2] = compound: CNc1nc(-c2ccc3c(N)n[nH]c3c2)cc(N2C[C@@H](C(=O)NC3CCCCC3)CC[C@H]2C)n1
Outline: as §1

encorafenib = compound: COC(=O)N[C@@H](C)CNc1nccc(-c2cn(C(C)C)nc2-c2cc(Cl)cc(NS(C)(=O)=O)c2F)n1 [encorafenib]
Outline: as §1

[3] = compound: COC(=O)[C@H](CCSC)NC(=O)C1=C(C=C(C=C1)NC[C@H](CS)N)C2=CC=CC=C2
Outline: as §1

alisertib = compound: COc1cc(Nc2ncc3c(n2)-c2ccc(Cl)cc2C(c2c(F)cccc2OC)=NC3)ccc1C(=O)O [alisertib]
Outline: as §1

[4] = compound: COc1cc2nc(-c3cc(F)ccc3O)nc(N[C@@H]3CNC[C@H]3C(C)(C)O)c2cc1OC
Outline: as §1

gefitinib = compound: COc1cc2ncnc(Nc3ccc(F)c(Cl)c3)c2cc1OCCCN1CCOCC1 [gefitinib]
Outline: as §1

Chain of UniProt Q15796 (Q15796 whole entry, looked up): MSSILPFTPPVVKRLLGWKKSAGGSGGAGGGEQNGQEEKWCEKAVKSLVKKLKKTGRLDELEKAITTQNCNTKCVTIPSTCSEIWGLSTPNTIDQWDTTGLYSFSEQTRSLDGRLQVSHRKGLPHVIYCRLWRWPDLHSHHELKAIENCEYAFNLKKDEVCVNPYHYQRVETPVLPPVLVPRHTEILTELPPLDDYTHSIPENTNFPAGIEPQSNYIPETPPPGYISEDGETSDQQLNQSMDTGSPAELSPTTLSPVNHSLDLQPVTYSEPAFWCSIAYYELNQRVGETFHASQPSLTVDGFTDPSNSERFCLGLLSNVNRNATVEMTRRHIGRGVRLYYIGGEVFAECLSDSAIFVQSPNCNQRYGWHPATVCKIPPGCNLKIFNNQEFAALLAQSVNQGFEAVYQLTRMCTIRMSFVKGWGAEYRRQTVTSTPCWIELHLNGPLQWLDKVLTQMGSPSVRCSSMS
Chain of UniProt Q8TBC3 (Q8TBC3 whole entry, looked up): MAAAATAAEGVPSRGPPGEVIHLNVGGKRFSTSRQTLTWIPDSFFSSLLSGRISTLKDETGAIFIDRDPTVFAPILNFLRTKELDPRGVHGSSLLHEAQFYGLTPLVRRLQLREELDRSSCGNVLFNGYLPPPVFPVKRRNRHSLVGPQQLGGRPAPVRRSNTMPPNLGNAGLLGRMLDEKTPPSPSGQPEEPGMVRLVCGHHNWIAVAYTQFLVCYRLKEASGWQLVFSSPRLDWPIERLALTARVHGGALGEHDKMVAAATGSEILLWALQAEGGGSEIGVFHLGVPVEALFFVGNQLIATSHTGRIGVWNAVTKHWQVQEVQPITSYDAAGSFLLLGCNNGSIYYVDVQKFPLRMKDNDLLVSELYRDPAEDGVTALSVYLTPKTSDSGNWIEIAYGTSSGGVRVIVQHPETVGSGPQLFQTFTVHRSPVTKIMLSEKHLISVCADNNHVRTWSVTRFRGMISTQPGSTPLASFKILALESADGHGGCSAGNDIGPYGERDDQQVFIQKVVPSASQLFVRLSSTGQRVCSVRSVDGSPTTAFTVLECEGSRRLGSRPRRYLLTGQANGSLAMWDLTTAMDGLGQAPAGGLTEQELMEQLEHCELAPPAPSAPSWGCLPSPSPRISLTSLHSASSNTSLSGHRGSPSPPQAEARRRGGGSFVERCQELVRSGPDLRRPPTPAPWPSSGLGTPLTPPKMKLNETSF
Chain of UniProt Q13148 (Q13148 whole entry, looked up): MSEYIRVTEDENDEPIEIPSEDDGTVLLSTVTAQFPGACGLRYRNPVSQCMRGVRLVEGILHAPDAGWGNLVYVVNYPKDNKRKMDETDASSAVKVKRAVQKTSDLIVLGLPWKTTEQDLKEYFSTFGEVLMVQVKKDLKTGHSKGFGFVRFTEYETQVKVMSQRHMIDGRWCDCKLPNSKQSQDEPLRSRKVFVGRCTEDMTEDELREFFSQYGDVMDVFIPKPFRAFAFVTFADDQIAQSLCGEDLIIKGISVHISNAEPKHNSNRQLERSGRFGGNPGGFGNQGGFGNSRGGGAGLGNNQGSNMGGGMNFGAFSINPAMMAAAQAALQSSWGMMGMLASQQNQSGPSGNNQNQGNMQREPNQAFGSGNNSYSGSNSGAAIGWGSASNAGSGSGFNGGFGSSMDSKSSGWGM
Chain of UniProt P62306 (P62306 whole entry, looked up): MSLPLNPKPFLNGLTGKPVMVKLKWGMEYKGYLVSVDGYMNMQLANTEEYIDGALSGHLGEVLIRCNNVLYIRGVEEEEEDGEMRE
Chain of UniProt Q9UJC5 (Q9UJC5 whole entry, looked up): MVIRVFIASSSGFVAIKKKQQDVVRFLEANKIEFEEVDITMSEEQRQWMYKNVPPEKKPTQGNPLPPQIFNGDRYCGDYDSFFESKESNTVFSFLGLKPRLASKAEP
Chain of UniProt Q96CQ1 (Q96CQ1 whole entry, looked up): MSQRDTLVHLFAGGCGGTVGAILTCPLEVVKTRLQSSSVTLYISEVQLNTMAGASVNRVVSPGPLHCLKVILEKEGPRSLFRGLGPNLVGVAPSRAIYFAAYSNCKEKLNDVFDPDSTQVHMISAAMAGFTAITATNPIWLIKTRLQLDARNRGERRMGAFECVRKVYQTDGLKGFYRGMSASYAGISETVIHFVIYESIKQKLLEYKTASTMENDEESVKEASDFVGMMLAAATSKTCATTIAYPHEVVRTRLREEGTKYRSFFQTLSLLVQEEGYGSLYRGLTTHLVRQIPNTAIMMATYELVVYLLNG
Chain of UniProt Q86XK3 (Q86XK3 whole entry, looked up): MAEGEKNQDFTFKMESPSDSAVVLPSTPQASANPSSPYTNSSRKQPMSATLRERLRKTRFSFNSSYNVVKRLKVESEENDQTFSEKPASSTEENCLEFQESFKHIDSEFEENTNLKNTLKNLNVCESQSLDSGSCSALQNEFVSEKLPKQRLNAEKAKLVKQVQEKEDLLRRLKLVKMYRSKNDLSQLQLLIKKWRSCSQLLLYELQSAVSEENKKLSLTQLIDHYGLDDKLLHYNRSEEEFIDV
Chain of UniProt Q8N1S5 (Q8N1S5 whole entry, looked up): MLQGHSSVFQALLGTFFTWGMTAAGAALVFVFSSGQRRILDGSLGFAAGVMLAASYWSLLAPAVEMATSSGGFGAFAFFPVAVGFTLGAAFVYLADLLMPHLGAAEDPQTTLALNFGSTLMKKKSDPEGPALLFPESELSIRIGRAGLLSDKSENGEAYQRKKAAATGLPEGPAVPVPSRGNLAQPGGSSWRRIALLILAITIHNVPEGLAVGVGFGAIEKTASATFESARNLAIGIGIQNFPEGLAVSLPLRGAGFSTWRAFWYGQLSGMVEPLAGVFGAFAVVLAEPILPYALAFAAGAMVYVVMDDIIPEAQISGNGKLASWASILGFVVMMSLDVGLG
Chain of UniProt Q9H2D1 (Q9H2D1 whole entry, looked up): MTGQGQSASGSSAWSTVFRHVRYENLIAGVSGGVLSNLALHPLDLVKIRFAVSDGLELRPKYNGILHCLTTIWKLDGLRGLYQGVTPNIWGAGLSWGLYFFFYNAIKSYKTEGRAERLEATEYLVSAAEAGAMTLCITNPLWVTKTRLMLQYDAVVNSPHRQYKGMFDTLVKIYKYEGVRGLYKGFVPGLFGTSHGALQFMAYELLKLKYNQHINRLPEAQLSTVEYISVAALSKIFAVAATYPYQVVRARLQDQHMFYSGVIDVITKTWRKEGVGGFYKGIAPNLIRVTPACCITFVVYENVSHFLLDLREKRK
Chain of UniProt P62318 (P62318 whole entry, looked up): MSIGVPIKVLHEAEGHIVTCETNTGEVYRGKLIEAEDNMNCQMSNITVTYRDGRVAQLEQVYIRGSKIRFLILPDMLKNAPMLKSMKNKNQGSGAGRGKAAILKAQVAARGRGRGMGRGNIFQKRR
Chain of UniProt Q16629 (Q16629 whole entry, looked up): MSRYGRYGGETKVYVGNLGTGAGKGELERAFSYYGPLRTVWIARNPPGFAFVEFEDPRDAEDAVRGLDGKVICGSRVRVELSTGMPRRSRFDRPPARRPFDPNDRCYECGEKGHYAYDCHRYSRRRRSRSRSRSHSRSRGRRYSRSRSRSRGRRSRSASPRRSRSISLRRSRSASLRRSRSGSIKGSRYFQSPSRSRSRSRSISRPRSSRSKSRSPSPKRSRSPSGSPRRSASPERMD
Chain of UniProt Q8WUM9 (Q8WUM9 whole entry, looked up): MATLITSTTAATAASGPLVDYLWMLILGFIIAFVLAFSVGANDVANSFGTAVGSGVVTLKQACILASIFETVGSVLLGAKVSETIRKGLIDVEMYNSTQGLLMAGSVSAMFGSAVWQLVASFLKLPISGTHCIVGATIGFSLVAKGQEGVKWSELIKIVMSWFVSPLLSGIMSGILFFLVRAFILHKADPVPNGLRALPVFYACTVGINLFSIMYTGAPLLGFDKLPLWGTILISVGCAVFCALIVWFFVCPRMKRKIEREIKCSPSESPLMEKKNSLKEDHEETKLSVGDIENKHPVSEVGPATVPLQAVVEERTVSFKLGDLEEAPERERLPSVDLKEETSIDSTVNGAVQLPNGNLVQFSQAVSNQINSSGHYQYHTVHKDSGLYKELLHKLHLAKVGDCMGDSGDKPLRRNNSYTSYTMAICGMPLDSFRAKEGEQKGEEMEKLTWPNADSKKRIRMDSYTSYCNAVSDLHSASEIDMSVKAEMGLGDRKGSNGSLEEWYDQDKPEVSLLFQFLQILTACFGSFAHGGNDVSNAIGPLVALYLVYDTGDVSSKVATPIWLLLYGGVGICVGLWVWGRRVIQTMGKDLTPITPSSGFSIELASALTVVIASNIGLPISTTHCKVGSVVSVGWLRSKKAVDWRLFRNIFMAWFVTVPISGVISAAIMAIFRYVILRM
Chain of UniProt Q96EX1 (Q96EX1 whole entry, looked up): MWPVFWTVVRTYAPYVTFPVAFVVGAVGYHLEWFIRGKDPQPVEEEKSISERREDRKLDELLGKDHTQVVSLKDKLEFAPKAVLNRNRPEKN
Chain of UniProt O00506 (O00506 whole entry, looked up): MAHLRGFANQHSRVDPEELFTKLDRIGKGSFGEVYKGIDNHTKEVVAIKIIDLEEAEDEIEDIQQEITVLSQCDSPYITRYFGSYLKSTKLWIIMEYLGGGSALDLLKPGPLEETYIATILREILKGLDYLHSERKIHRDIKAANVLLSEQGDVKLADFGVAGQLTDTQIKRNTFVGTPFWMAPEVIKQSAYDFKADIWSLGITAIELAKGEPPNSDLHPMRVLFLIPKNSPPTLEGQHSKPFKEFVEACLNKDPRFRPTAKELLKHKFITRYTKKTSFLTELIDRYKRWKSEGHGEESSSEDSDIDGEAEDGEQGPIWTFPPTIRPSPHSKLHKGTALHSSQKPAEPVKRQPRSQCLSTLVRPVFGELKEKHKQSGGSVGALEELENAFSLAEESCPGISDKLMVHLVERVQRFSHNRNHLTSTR

Row | Target | log2 fold change (alvocidib) | log2 fold change (Tubastatin A) | log2 fold change [1] | log2 fold change (defactinib) | log2 fold change [2] | log2 fold change (encorafenib) | log2 fold change [3] | log2 fold change (alisertib) | log2 fold change [4] | log2 fold change (gefitinib)
1 | SRSF7 (UniProt Q16629) | -0.2 | -0.005 | -0.057 | -0.06 | 0.051 | 0.032 | 0.049 | 0.006 | 0.038 | 0.067
2 | SFR1 isoform 2 (UniProt Q86XK3) | -0.014 | -0.003 | -0.009 | -0.155 | -0.005 | 0.014 | -0.007 | 0.004 | -0.007 | -0.03
3 | SHKBP1 (UniProt Q8TBC3) | -0.038 | -0.018 | -0.002 | 0.115 | 0.046 | -0.05 | 0.274 (active) | 0.019 | 0.001 | 0.023
4 | SMAD2 (UniProt Q15796) | -0.058 | 0.009 | 0.167 | 0.01 | 0.038 | -0.01 | 0.03 | -0.069 | 0.006 | 0.016
5 | SLC25A36 (UniProt Q96CQ1) | 0.024 | -0.047 | 0.048 | 0.068 | 0.029 | 0.041 | 0 | 0.04 | 0.049 | 0.025
6 | SNRPF (UniProt P62306) | -0.119 | -0.028 | -0.02 | 0.014 | -0.034 | 0.021 | 0.014 | -0.03 | 0.022 | 0.084
7 | STK25 (UniProt O00506) | -0.016 | -0.093 | 0.023 | 0.147 | -0.023 | 0.025 | -0.04 | -0.007 | 0.036 | -0.065
8 | SLC25A32 (UniProt Q9H2D1) | -0.05 | 0.037 | -0.01 | 0.03 | 0.052 | 0.04 | 0.01 | 0.036 | 0.001 | -0.033
9 | TARDBP (UniProt Q13148) | -0.006 | -0.318 (active) | -0.044 | 0 | -0.139 | 0.181 | 0.137 | 0.012 | -0.004 | 0.06
10 | SH3BGRL2 (UniProt Q9UJC5) | 0.067 | 0.031 | 0.05 | 0.039 | 0.061 | -0.066 | 0.027 | -0.013 | -0.001 | -0.001
11 | SMIM12 (UniProt Q96EX1) | 0.22 | 0.007 | 0.065 | 0.025 | 0.07 | -0.067 | -0.018 | 0.018 | -0.044 | -0.033
12 | SNRPD3 (UniProt P62318) | -0.121 | 0.014 | -0.003 | -0.046 | -0.068 | -0.014 | 0.027 | 0.017 | 0.022 | 0.052
13 | SLC39A11 (UniProt Q8N1S5) | -0.02 | -0.065 | 0.107 | 0.338 | -0.111 | -0.059 | -0.23 | -0.047 | 0.097 | 0.059
14 | SLC20A1 (UniProt Q8WUM9) | 0.002 | 0.054 | -0.012 | -0.155 | 0.016 | -0.039 | -0.057 | -0.026 | 0.036 | 0.05
